In paper PMC5913336, “True equilibrium measurement of transcription factor-DNA binding affinities using automated polarization microscopy”:

Biological target: T1, Slp1-FL (Drosophila melanogaster, UniProt P32030)
T1 sequence: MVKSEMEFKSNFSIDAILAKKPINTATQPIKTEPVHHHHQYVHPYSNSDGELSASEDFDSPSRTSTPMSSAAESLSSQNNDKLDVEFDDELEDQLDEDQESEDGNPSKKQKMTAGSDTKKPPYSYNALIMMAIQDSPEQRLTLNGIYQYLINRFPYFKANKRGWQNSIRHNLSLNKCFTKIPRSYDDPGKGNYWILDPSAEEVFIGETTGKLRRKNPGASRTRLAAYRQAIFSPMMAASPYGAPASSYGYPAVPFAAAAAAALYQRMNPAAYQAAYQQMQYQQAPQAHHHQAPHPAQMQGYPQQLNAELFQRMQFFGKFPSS
Experiment: FP; 33 mM phosphate pH 7.0, 90 mM NaCl, 0.01% Tween 20, 0.1 mM DTT, 0.5% agarose; room temperature
Conditions: tags: N-GST (pGEX-6P-1, kept); dsDNA, one strand shown

Point of comparison: ACGTGTTTACATTTA, binding signal 1.28 Kd / Kd of best base at the position. Against it:
- ACGTTTTTACACTTA — higher, 21.2 Kd / Kd of best base at the position
- ACGTGTTTACCCTTA — higher, 2.19 Kd / Kd of best base at the position
- ACATGTTTACACTTA — lower, 1.13 Kd / Kd of best base at the position

Biological target: T2, Gt (Drosophila melanogaster, UniProt P39572 369-448)
T2 sequence: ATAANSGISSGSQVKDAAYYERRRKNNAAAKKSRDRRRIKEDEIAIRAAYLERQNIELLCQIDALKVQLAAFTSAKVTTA
Experiment: as above
Conditions: tags: N-GST (pGEX-6P-1, kept); chain copies: 2; dsDNA, one strand shown

Point of comparison: ATTACTTAACC, binding signal 567 Kd / Kd of best base at the position. Against it:
- ATTACGTGACC — lower, 18.9 Kd / Kd of best base at the position
- ATTACGTAACG — lower, 3.4 Kd / Kd of best base at the position
- GTTACGTAACC — lower, 1.09 Kd / Kd of best base at the position
- ATTACGTAACT — lower, 4.28 Kd / Kd of best base at the position
- ATTTCGTAACC — lower, 177 Kd / Kd of best base at the position
- ATTACGGAACC — lower, 460 Kd / Kd of best base at the position
- ATCACGTAACC — lower, 40.1 Kd / Kd of best base at the position
- ATTACATAACC — lower, 3.03 Kd / Kd of best base at the position
- ATTATGTAACC — lower, 3.81 Kd / Kd of best base at the position
- ATTACGTCACC — lower, 5.02 Kd / Kd of best base at the position
- ATTCCGTAACC — higher, 1830 Kd / Kd of best base at the position
- ATTACGTATCC — lower, 549 Kd / Kd of best base at the position
- TTTACGTAACC — lower, 6.92 Kd / Kd of best base at the position
- ATTACGTAAGC — lower, 3.37 Kd / Kd of best base at the position
- AGTACGTAACC — lower, 155 Kd / Kd of best base at the position
- ATTACGTAATC — lower, 1.58 Kd / Kd of best base at the position
- ATTACGTACCC — higher, 1620 Kd / Kd of best base at the position
- ATTACCTAACC — lower, 45.8 Kd / Kd of best base at the position
- ATTACGAAACC — lower, 316 Kd / Kd of best base at the position
- ATTACGCAACC — lower, 4.03 Kd / Kd of best base at the position
- CTTACGTAACC — lower, 2.33 Kd / Kd of best base at the position
- ATAACGTAACC — lower, 174 Kd / Kd of best base at the position
- ACTACGTAACC — lower, 121 Kd / Kd of best base at the position
- ATTAAGTAACC — lower, 133 Kd / Kd of best base at the position
- ATTAGGTAACC — lower, 56.6 Kd / Kd of best base at the position
- ATTACGTAAAC — lower, 10.5 Kd / Kd of best base at the position
- ATTACGTAACA — lower, 2.19 Kd / Kd of best base at the position
- ATTGCGTAACC — lower, 3.54 Kd / Kd of best base at the position
- ATTACGTAGCC — higher, 1020 Kd / Kd of best base at the position
- ATTACGTTACC — lower, 518 Kd / Kd of best base at the position
- ATGACGTAACC — lower, 3.59 Kd / Kd of best base at the position
- AATACGTAACC — lower, 113 Kd / Kd of best base at the position

In the case of ATTACGTAACC, the Kd is reported as roughly 0.9 nM.
